Data reported in publication PMC7862700, “An all-to-all approach to the identification of sequence-specific readers for epigenetic DNA modifications on cytosine”.

Experiments:
Assay in all cases: DAPPL (digital affinity profiling via proximity ligation, sequencing); 10 mM Tris-HCl pH 7.5, 50 mM NaCl, 1 mM DTT, 4% glycerol, room temperature, 30 min; GST-TFs on glutathione beads, 16-mer random dsDNA library, 0.1% formaldehyde crosslink after washing; high values mean tight binding
FEV = biological target: T1, FEV (Homo sapiens, UniProt Q99581 1-238); settings: protein: recombinant; tags: N-terminal GST; dsDNA, one strand shown
T1 sequence: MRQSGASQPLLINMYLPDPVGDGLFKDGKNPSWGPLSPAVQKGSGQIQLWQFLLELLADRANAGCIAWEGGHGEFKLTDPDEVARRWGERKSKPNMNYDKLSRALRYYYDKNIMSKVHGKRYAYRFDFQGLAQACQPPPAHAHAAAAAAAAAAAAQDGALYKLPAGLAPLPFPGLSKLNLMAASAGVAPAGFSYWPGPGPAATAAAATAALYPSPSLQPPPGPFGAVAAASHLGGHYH
In short: (§1)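 Human transcription factors were made in yeast as GST fusions, captured on glutathione beads and barcoded with DNA. With a tag-only sample included, the pool was incubated with 200 nmole of a random double-stranded 16-mer DNA library in Tris/NaCl/DTT/glycerol buffer at room temperature for 30 min, then crosslinked with 0.1% formaldehyde after washing, ligated by proximity, amplified and sequenced. For binding signal, each hexamer's read frequency for a factor is divided by its frequency for the tag-only sample.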

ETV5 = ETV5 (Homo sapiens, UniProt P41161 1-510); settings: protein: recombinant; tags: N-terminal GST; dsDNA, one strand shown
In short: as §1

HSF1 = HSF1 (Homo sapiens, UniProt Q00613 1-529); settings: protein: recombinant; tags: N-terminal GST; chain copies: 3; dsDNA, one strand shown
In short: as §1

SPIC = biological target: T2, SPIC (Homo sapiens, UniProt Q8N5J4 1-248); settings: protein: recombinant; tags: N-terminal GST; dsDNA, one strand shown
T2 sequence: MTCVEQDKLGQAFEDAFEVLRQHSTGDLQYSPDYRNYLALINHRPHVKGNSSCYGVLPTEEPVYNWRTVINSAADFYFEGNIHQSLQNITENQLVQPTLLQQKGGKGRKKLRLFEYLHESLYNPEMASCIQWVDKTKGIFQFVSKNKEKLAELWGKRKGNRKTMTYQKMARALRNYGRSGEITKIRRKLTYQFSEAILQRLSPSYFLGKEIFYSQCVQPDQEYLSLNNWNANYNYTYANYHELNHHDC
In short: as §1

ELF4 = ELF4 (Homo sapiens, UniProt Q99607 1-663); settings: protein: recombinant; tags: N-terminal GST; dsDNA, one strand shown
In short: as §1

ELK4 = biological target: T3, ELK4 (Homo sapiens, UniProt P28324-2 1-405); settings: protein: recombinant; tags: N-terminal GST; dsDNA, one strand shown
T3 sequence: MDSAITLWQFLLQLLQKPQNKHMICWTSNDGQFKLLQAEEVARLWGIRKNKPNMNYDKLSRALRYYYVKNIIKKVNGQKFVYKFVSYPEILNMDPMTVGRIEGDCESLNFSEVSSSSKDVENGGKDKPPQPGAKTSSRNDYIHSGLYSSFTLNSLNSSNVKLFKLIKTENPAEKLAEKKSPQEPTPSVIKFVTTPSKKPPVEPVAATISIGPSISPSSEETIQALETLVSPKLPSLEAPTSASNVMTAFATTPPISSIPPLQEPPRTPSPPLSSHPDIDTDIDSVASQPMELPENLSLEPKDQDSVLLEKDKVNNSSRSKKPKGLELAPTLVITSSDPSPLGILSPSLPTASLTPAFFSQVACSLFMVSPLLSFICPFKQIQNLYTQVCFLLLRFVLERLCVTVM
In short: as §1

ETV2 = biological target: T4, ETV2 (Homo sapiens, UniProt O00321 1-342); settings: protein: recombinant; tags: N-terminal GST; dsDNA, one strand shown
T4 sequence: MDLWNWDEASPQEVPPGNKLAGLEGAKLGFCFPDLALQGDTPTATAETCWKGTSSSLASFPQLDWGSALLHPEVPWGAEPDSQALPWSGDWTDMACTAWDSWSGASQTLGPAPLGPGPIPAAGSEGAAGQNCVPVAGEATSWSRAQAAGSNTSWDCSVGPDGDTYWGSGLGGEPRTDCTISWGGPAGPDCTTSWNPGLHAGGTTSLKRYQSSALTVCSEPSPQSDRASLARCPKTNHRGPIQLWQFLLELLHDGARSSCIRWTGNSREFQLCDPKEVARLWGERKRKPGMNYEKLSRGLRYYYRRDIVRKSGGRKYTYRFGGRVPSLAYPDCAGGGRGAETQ
In short: as §1

ELF3 = biological target: T5, ELF3 (Homo sapiens, UniProt P78545 1-371); settings: protein: recombinant; tags: N-terminal GST; dsDNA, one strand shown
T5 sequence: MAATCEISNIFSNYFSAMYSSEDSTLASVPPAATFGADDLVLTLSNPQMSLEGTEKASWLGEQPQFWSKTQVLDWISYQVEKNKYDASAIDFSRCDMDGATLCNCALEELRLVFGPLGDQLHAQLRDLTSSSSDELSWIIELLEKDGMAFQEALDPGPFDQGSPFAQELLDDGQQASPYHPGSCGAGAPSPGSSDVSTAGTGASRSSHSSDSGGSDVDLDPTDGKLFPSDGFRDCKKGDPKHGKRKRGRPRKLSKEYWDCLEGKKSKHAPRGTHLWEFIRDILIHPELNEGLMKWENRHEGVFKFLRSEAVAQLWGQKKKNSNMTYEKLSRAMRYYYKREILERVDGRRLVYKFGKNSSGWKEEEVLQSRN
In short: as §1

CRX = CRX (Homo sapiens, UniProt O43186 1-299); settings: protein: recombinant; tags: N-terminal GST; dsDNA, one strand shown
In short: as §1

ETV1 = ETV1 (Homo sapiens, UniProt P50549 1-477); settings: protein: recombinant; tags: N-terminal GST; dsDNA, one strand shown
In short: as §1

ERF = biological target: T6, ERF (Homo sapiens, UniProt P50548 1-548); settings: protein: recombinant; tags: N-terminal GST; dsDNA, one strand shown
T6 sequence: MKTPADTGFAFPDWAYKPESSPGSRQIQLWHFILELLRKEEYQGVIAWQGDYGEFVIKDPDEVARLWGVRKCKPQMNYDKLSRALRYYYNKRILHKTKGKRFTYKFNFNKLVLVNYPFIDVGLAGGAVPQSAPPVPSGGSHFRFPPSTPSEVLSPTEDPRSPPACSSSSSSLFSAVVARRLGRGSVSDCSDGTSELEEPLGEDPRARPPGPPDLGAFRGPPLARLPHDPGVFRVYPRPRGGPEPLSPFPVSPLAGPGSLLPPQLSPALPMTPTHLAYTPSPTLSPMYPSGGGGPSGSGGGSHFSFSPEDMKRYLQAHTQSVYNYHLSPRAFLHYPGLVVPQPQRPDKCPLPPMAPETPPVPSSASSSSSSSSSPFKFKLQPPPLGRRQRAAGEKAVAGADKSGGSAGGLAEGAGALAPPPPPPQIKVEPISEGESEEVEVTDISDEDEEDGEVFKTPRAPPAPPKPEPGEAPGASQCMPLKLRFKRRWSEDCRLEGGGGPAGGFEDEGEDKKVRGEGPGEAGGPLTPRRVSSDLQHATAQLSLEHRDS
In short: as §1

ETV3L = biological target: T7, ETV3L (Homo sapiens, UniProt Q6ZN32 1-361); settings: protein: recombinant; tags: N-terminal GST; dsDNA, one strand shown
T7 sequence: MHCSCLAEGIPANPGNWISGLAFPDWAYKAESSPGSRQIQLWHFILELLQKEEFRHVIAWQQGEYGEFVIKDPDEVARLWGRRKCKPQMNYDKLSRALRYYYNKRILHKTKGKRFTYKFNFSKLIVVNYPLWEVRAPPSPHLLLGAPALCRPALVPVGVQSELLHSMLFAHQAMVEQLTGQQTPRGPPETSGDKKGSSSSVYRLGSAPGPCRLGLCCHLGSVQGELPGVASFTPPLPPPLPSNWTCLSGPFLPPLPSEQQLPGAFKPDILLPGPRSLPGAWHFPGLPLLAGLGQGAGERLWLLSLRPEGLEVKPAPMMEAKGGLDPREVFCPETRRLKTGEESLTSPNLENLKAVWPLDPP
In short: as §1

ETS2 = biological target: T8, ETS2 (Homo sapiens, UniProt P15036 1-469); settings: protein: recombinant; tags: N-terminal GST; dsDNA, one strand shown
T8 sequence: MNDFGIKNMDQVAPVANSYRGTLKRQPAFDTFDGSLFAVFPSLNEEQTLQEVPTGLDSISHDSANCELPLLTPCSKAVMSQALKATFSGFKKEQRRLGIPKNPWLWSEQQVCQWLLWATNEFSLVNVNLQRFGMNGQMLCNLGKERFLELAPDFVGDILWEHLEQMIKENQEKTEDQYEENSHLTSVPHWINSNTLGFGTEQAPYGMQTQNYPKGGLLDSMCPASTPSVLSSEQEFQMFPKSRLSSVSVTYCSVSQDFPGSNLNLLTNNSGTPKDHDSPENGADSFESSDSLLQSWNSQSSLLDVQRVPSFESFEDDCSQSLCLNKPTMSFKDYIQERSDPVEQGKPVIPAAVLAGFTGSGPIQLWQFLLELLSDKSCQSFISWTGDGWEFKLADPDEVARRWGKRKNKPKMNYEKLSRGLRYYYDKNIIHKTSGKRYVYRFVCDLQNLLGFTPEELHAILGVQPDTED
In short: as §1

SPDEF = biological target: T9, SPDEF (Homo sapiens, UniProt O95238 1-335); settings: protein: recombinant; tags: N-terminal GST; dsDNA, one strand shown
T9 sequence: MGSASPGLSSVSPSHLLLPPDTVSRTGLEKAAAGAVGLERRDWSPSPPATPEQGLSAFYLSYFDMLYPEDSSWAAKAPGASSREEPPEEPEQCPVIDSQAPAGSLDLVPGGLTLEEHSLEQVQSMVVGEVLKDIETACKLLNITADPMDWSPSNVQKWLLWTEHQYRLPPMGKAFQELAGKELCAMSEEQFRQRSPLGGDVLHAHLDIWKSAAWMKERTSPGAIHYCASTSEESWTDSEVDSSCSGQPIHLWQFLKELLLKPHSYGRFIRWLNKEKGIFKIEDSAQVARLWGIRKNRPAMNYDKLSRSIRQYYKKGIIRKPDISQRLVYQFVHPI
In short: as §1

ETV7 = biological target: T10, ETV7 (Homo sapiens, UniProt Q9Y603 1-341); settings: protein: recombinant; tags: N-terminal GST; dsDNA, one strand shown
T10 sequence: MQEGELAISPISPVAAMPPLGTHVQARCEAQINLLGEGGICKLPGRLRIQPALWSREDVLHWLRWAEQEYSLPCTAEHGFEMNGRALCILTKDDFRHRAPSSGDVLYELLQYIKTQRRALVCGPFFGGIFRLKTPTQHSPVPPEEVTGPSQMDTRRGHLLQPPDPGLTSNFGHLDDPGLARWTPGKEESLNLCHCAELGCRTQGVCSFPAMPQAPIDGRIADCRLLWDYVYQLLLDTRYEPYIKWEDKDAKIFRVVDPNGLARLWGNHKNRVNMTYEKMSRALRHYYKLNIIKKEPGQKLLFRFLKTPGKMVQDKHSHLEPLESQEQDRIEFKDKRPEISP
In short: as §1

ELF5 = biological target: T11, ELF5 (Homo sapiens, UniProt Q9UKW6-2 1-255); settings: protein: recombinant; tags: N-terminal GST; dsDNA, one strand shown
T11 sequence: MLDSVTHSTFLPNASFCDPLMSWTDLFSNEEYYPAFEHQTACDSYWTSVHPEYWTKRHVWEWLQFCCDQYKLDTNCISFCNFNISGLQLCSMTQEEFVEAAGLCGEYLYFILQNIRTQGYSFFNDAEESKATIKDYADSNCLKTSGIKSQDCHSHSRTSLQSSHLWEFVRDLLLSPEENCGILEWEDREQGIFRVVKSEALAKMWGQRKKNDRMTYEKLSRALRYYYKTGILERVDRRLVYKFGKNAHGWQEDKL
In short: as §1

ETV3 = biological target: T12, ETV3 (Homo sapiens, UniProt P41162-2 1-143); settings: protein: recombinant; tags: N-terminal GST; dsDNA, one strand shown
T12 sequence: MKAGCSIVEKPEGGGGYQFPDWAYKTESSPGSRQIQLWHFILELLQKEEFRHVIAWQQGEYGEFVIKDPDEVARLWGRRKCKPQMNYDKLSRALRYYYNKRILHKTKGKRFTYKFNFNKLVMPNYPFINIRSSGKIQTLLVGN
In short: as §1

ETV6 = ETV6 (Homo sapiens, UniProt P41212 1-452); settings: protein: recombinant; tags: N-terminal GST; dsDNA, one strand shown
In short: as §1

ETV1, sequence (P50549 whole entry): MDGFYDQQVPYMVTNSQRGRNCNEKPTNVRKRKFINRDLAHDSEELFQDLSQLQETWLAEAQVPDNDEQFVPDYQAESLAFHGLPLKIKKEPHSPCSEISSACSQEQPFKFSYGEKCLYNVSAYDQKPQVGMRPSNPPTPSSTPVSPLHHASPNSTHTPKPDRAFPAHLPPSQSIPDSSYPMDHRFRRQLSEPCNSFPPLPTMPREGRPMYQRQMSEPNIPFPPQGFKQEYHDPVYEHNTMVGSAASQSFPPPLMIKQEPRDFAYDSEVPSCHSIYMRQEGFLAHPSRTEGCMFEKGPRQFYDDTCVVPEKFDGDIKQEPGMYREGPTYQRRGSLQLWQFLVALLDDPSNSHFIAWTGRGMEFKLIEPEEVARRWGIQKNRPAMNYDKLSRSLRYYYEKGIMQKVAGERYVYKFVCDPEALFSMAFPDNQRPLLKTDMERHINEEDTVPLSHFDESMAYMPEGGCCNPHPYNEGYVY
HSF1, sequence (Q00613 whole entry): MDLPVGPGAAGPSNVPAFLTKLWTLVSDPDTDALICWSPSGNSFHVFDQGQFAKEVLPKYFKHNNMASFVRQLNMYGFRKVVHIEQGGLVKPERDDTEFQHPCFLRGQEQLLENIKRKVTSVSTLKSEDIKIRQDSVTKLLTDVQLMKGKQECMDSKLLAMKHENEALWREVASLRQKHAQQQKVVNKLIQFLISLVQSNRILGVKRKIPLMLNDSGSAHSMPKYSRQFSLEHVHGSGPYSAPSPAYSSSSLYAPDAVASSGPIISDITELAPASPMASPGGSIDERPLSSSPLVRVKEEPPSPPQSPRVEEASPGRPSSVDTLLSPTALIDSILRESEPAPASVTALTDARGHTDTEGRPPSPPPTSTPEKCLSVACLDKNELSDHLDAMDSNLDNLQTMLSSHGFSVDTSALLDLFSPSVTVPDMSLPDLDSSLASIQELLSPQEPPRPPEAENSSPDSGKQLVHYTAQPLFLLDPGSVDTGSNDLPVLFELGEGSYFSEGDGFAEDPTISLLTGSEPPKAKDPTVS
ELF4, sequence (Q99607 whole entry): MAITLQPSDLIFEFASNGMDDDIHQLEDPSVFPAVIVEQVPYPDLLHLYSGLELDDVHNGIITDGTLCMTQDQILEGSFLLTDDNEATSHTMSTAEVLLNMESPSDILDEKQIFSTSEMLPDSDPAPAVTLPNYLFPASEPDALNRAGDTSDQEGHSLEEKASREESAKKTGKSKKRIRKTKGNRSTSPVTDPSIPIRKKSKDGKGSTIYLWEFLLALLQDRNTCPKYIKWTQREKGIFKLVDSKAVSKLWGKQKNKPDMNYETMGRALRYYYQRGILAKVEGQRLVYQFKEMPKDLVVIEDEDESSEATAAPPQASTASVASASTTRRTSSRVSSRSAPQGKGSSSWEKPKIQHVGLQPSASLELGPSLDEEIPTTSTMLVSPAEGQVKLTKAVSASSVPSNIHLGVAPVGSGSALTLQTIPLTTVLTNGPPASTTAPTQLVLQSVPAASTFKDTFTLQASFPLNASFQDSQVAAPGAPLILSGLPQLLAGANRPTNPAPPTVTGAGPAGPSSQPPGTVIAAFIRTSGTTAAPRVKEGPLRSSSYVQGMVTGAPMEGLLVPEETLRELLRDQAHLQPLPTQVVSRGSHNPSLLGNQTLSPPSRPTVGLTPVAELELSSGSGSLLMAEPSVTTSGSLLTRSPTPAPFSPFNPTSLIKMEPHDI
CRX, sequence (O43186 whole entry): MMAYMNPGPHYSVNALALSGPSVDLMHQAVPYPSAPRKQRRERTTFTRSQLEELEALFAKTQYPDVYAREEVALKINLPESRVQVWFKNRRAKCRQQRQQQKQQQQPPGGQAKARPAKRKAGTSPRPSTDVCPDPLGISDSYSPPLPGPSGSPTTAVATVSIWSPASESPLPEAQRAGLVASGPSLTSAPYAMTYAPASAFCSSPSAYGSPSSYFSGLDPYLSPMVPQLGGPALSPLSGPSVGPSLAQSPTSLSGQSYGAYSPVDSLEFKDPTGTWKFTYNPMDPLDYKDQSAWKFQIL
ETV5, sequence (P41161 whole entry): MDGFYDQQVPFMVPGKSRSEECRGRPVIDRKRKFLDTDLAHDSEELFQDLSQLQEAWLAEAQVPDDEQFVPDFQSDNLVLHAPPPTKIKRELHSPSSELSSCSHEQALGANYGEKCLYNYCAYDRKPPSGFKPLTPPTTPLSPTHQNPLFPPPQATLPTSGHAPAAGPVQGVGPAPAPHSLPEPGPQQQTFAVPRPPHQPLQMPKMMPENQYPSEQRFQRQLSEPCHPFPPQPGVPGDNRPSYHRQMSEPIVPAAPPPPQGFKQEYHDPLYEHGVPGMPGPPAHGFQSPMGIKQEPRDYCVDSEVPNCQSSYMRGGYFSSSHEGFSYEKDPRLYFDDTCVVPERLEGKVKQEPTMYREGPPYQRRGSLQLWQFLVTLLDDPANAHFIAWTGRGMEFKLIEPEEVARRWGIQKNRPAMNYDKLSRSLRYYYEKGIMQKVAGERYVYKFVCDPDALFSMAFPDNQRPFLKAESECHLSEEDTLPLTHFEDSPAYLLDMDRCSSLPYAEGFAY
ETV6, sequence (P41212 whole entry): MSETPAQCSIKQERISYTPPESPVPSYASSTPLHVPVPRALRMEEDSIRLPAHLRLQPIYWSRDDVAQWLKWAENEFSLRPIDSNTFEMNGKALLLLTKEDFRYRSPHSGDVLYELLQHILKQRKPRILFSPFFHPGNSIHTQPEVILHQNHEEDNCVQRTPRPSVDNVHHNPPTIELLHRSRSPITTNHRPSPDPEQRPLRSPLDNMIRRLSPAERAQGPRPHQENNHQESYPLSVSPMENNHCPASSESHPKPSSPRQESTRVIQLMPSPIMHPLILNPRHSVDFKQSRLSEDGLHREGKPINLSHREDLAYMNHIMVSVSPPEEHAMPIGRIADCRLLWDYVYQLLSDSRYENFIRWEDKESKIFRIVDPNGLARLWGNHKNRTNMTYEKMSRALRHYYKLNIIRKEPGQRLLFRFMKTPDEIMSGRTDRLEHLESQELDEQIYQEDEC

TACTCT
binding signal (FEV): 1.33 fold enrichment (6-mer frequency, TF over GST control) | binding signal (ETV5): 1.45 fold enrichment (6-mer frequency, TF over GST control) | binding signal (HSF1): 1.37 fold enrichment (6-mer frequency, TF over GST control) | binding signal (SPIC): 1.28 fold enrichment (6-mer frequency, TF over GST control) | binding signal (ELF4): 1.42 fold enrichment (6-mer frequency, TF over GST control) | binding signal (ELK4): 1.44 fold enrichment (6-mer frequency, TF over GST control) | binding signal (ETV2): 1.43 fold enrichment (6-mer frequency, TF over GST control) | binding signal (ELF3): 1.49 fold enrichment (6-mer frequency, TF over GST control) | binding signal (CRX): 1.6 fold enrichment (6-mer frequency, TF over GST control) | binding signal (ETV1): 1.47 fold enrichment (6-mer frequency, TF over GST control) | binding signal (ERF): 1.46 fold enrichment (6-mer frequency, TF over GST control) | binding signal (ETV3L): 1.37 fold enrichment (6-mer frequency, TF over GST control) | binding signal (ETS2): 1.3 fold enrichment (6-mer frequency, TF over GST control) | binding signal (SPDEF): 1.39 fold enrichment (6-mer frequency, TF over GST control) | binding signal (ETV7): 1.33 fold enrichment (6-mer frequency, TF over GST control) | binding signal (ELF5): 1.38 fold enrichment (6-mer frequency, TF over GST control) | binding signal (ETV3): 1.39 fold enrichment (6-mer frequency, TF over GST control) | binding signal (ETV6): 1.39 fold enrichment (6-mer frequency, TF over GST control)
